This is an account of results in PubChem BioAssay.

“And” between values parts separate entries of the source, which are not always exact repeats. Equal values may be shown once. The source made the active and inactive calls.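 Rule for the calls, unless noted: active = compounds whose cell count with miR-34 switched on is under 0.7 times the count with it off; inactive = the rest.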

The nature of assay [1]: liver-stage malaria parasite growth inhibition, primary screen, cell-based, HepG2, luciferase luminescence, HepG2 viability (AID 624349; in the data active = parasite load remaining mostly below about 12%, no sharp cut-off; inactive = mostly above about 10%;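 note: 100% = mean of DMSO negative control wells on the same plate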). The following applies: P. berghei liver stage in HepG2, luciferase luminescence, concentration not given here; parasite load remaining: stronger effect = lower value; viability: measured here: HepG2 viability without parasites.
The nature of assay [2]: stimulators of nuclear beta-catenin in C2C12, primary screen, imaging, WNT3A-conditioned medium, mouse C2C12, NPC library (AID 1117326; in the data active = nuclear beta-catenin stimulation mostly above about 4.2%, no sharp cut-off; inactive = mostly below about 10%). As to conditions: stronger effect = higher value.
Assay [3] can be described thus: stimulators of insulin release from INS-1E, primary screen, cell-based, 5 mM glucose, NPC library (AID 1117329;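 active = compound raises insulin release from rat beta cells at 5 mM glucose, no numeric limit stated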). As to conditions: rat INS-1E insulin secretion, at 10 µM, stronger effect = higher value.
Assay [4] is described as follows: growth inhibition of GSK3B-pretreated HCT116 cells – cell-based, CellTiter-Glo, 0.2 to 20 µM (AID 1117336;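 active = compounds lowering colon cancer cell viability after pretreatment blocking the GSK3B kinase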). The following applies: HCT116 viability after GSK3B inhibitor, at 20 µM, stronger effect = higher value. Background: In ATP-based viability assays light output follows the ATP content of the culture.
Assay [5] is described as follows: inhibition of endothelial tube formation, primary screen, imaging, VEGF stimulated, CD31 staining, tube area, NPC library (AID 1117340;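 active = compound that reduces growth-factor-driven endothelial tube area in a mixed cell culture, no cutoff stated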). The following applies: VEGF-stimulated ADSC/ECFC co-culture, at 10 µM, stronger effect = higher value.
Assay [6] is described as follows: glucagon-like peptide 1 release enhancers, primary assay, NCI-H716 cell line, NPC library (AID 1117341;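 active = compound raises GLP1 secretion from the human gut endocrine cells, with no numeric limit stated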). The following applies: NCI-H716 cells, at 10 µM, stronger effect = higher value.
The nature of assay [7]: HCT116 colon cancer cell growth inhibition, primary screen, CellTiter-Glo luminescence, NPC library (AID 1117342;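 active = compounds that lower survival of HCT116 colon cancer cells in the luminescence readout, no numeric limit stated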). The following applies: at 20 µM (top of the series).
Assay [8] in a line: CellTiter-Glo luminescent readout of SW480 viability loss, NPC library primary (AID 1117343;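 active = compounds that lower viability of the colon cancer cells in the luminescence readout, with no numeric limit stated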). The following applies: CellTiter-Glo luminescence; at 20 µM (top of the series).
Assay [9] is described as follows: decreased DLD-1 cellular survival, CellTiter-Glo luminescent readout, NPC compound collection, primary HTS (AID 1117346;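 active = compounds that lower survival of DLD-1 colon cancer cells in the luminescence readout, no cutoff given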). As to conditions: DLD-1 viability, CellTiter-Glo luminescence; at 20 µM (top of the series).
Assay [10] is described as follows: differential killing of epithelial or mesenchymal cells, primary screen, imaging, PC-3E GFP, TEM4-18 mCherry, co-culture (AID 1345086;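 active = compounds killing one labelled cell type while sparing the other, by normalised counts and ratio limits, not self-fluorescent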;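 for all read-outs here: cells exposed to compound for 72 h before imaging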;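 for red/green cell ratio (normalised): normalised mesenchymal count divided by normalised epithelial count so high means epithelial killing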). The following applies: imaging cell counts, at 1 µM; for red/green cell ratio (normalised): actives lie on both sides.
Assay [11] deals with Aerobactin synthetase IucA (Klebsiella pneumoniae hvKP1). The experiment in a line: Biochemical IucA enzyme inhibition primary screen of the Spectrum library (AID 1346200; call rule not given here;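 note: 100% = wells without compound and 0% = wells lacking enzyme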). The following applies: malachite green pyrophosphate, A620, at 8 µM, stronger effect = lower value.
A short description of assay [12]: sensitizers of A549 cells to miR-34 induction, primary screen, imaging, A549 dox-inducible miR-34, nuclei and caspase counts (AID 1347080). The following applies: A549 miR-34 inducible, Hoechst nuclei count, 48 h.
Assay [13] in a line: survival rescue of mitochondrial mutant cells in low glucose, primary screen, MELAS cybrids, Rieske KO mouse fibroblasts, CellTiter-Glo (AID 1508586;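 active = mean z-score across replicates of 1.96 or higher in either the MELAS or the Rieske mutant cell line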;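 note: z relative to plate mean and SD of compound and empty wells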).
In assay [14] the target is NAD(+) hydrolase SARM1 (Homo sapiens) (UniProt Q6SZW1). In words: SARM1 TIR NADase inhibitors, cell lysate, NAD-Glo luminescence (AID 1508614;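 active = compound whose remaining NAD level is above about 45 nM, limit read from the data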;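 note: higher remaining NAD means stronger inhibition of SARM1 NADase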). The following applies: SAM-TIR HEK293T lysate NADase, at 1 µM, stronger effect = higher value.
Chain of NAD(+) hydrolase SARM1 (Homo sapiens) (Q6SZW1 whole entry, looked up, the tested form may be a part): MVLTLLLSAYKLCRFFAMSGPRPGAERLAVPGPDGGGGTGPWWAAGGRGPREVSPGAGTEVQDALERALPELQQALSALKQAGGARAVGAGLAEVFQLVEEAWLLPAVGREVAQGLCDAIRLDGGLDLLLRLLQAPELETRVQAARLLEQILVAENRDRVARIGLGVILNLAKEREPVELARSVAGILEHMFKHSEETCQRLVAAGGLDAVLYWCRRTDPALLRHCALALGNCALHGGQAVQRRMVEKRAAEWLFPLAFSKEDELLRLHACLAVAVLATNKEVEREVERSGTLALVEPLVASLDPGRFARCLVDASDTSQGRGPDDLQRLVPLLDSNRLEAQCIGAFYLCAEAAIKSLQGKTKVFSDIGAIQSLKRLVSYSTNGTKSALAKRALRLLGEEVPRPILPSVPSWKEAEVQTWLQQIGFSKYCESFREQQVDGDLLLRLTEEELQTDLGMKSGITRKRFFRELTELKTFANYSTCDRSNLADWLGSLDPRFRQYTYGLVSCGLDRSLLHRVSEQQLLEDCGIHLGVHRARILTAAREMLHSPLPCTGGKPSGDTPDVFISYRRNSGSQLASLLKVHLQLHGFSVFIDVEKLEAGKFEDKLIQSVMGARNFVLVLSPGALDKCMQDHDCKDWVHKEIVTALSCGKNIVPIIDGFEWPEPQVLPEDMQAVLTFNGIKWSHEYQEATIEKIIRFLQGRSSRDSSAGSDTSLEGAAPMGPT
In assay [15] the target is Mitogen-activated protein kinase 7 (Homo sapiens) (UniProt Q13164). In words: ERK5 transactivation activators in reporter cells, primary screen, cell-based, HTS (AID 1508626;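 active = luciferase signal above three times the same-plate solvent-only control wells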;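 note: luciferase driven by Gal4-ERK5 fusion binding five Gal4 sites before minimal TATA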). The following applies: HeLa Gal4-ERK5 transactivation, 18 h, at 5 µM, stronger effect = higher value.
Chain of Mitogen-activated protein kinase 7 (Homo sapiens) (Q13164 whole entry, looked up, the tested form may be a part): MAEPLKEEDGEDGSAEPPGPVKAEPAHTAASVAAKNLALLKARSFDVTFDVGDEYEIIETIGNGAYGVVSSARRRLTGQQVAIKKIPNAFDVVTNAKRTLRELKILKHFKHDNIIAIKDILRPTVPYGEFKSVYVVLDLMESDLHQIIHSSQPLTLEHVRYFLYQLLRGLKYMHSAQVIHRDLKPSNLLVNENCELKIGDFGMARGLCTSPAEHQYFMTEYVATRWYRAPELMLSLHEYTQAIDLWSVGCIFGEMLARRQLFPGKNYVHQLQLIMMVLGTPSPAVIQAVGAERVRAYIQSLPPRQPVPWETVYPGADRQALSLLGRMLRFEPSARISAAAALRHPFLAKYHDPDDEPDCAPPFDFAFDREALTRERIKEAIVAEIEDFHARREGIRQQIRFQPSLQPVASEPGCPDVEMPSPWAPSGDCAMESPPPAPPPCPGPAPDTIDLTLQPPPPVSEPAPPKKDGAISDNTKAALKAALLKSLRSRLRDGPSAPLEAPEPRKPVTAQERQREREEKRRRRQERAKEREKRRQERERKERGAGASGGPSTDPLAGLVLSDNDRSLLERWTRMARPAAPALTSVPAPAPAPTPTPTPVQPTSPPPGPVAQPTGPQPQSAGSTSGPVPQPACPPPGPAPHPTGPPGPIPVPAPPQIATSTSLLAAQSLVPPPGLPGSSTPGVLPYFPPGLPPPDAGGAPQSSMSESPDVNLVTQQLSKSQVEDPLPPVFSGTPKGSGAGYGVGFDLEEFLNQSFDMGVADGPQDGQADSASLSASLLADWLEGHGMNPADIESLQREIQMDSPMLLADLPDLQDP
Assay [16] is described as follows: viability rescue of complex I mutant cybrids, primary screen, cell-based, galactose medium, ATP luminescence (AID 1645843;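 active = z-score of at least 1.8 in each of two replicates, scored against plate mean and spread of sample wells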;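 note: positive z means more ATP and so rescue of galactose-driven cybrid death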). As to conditions: complex I mutant cybrid cells, 72 h, stronger effect = higher value.
Setting [17] is: measured here: epithelial PC-3E GFP cell survival.
[18] abbreviates: measured here: mesenchymal TEM4-18 mCherry cell survival.
Setting [19] is: measured here: relative caspase fold change +Dox/-Dox.
Setting [20] is: measured here: total cells with miR-34 induction, stronger effect = lower value.
[21] abbreviates: measured here: total cells without miR-34 induction.
Setting [22] is: MELAS cybrid survival, CellTiter-Glo 48 h, stronger effect = higher value.
[23] abbreviates: Rieske KO mouse fibroblast survival, CellTiter-Glo 72 h.

Broadly, the viability is a read-out of living cells in per cent, often relative to untreated cells. As for `CN(C)C(=O)Oc1cc(OC(=O)N(C)C)cc(C(O)CNC(C)(C)C)c1` (centres undefined), the parasite load remaining in assay [1] was 140% (inactive) and 77.2% (inactive) and 45.2% (inactive). In [1], the viability was 97.8% and 75.7% and 103%. In addition, the nuclear beta-catenin stimulation was 0.1% (inactive) in assay [2] (at 10 µM) and 4.2% in [2] (stimulation, at 2 µM). For the same molecule, the insulin secretion stimulation in assay [3] was 0.9% (inactive). Further, the viability decrease in assay [4] is -5.7% (inactive). In assay [5], the tube area decrease is -4% (inactive). Moreover, the GLP1 secretion stimulation in assay [6] is 12.7% (inactive). Moreover, in [7], the inhibition of viability was -0.23% (inactive). For the same molecule, the viability decrease (inhibition) in assay [8] was -17% (inactive); in assay [9], -13% (inactive). Moreover, in assay [10], the red/green cell ratio (normalised) was 0.71 (inactive). Further, the normalised cell number in [10] (setting [17]) is 1.3; in assay [10] (setting [18]) it was 0.92. Moreover, in assay [11], the activity remaining is 118% (inactive). Also, the fold change in assay [12] (stronger effect = lower value) was 0.804 (inactive) and 0.911 (inactive) and 0.913 (inactive); in assay [12] (setting [19]), 1.26 and 0.519 and 1.12. Further, the cell count in assay [12] (setting [20]) was 8290 and 8600 and 10000; in assay [12] (setting [21]), 10300 and 9440 and 11000. Besides, the z-score in assay [13] (setting [22]) is -0.119 (inactive) and 0.142 (inactive) and -0.358 (inactive); in assay [13] (setting [23]) it was -0.285 and -0.41 and -0.25; in assay [16] it was 0.805 (inactive). Besides, the remaining NAD in [14] is 10 nM (inactive). For the same molecule, in assay [15], the luciferase signal was 80 AU (inactive).

In the case of `c1ccc(N2CCNCC2)cc1`, the nuclear beta-catenin stimulation in assay [2] (at 10 µM) is 0.1% (inactive); in assay [2] (stimulation, at 2 µM), -0.6%. In [3], the insulin secretion stimulation is 3.1% (inactive). Moreover, the viability decrease in assay [4] is 3.7% (inactive). The tube area decrease in [5] was -2.6% (inactive). The GLP1 secretion stimulation in assay [6] is -0.5% (inactive). For the same molecule, the inhibition of viability in [7] is 10.5% (inactive). Also, the viability decrease (inhibition) is 0.3% (inactive) in assay [8] and -5.9% (inactive) in [9]. Moreover, the red/green cell ratio (normalised) in assay [10] is 1.17 (inactive). For the same molecule, the values for the normalised cell number in assay [10] (setting [17]) and in [10] (setting [18]) were 0.95 and 1.12, respectively.

For `CN1C(=O)COc2c(C(=O)NC3CN4CCC3CC4)cc(Cl)cc21` (centres undefined), the parasite load remaining in assay [1] was 118% (inactive). Moreover, the viability in [1] worked out at 75.1%. Moreover, the nuclear beta-catenin stimulation in assay [2] (at 10 µM) is 3.8% (inactive); in [2] (stimulation, at 2 µM) it was 3.8%. The insulin secretion stimulation in assay [3] is 1.3% (inactive). In addition, the viability decrease in [4] is -9.5% (inactive). For the same molecule, the tube area decrease in assay [5] is -0.8% (inactive). Also, the GLP1 secretion stimulation in assay [6] is 0% (inactive). In addition, the inhibition of viability in assay [7] is 5.23% (inactive). Further, the viability decrease (inhibition) in assay [8] is 18.3% (inactive); in assay [9], -7.8% (inactive). The fold change in assay [12] (stronger effect = lower value) is 0.858 (inactive); in assay [12] (setting [19]), 1.27. Besides, the cell count worked out at 8690 in assay [12] (setting [20]) and 10100 in assay [12] (setting [21]). Moreover, the z-score in assay [16] is 0.255 (inactive).

In the case of `CN1CCN(C(=O)O[C@H]2c3nccnc3C(=O)N2c2ccc(Cl)cn2)CC1`, the parasite load remaining in assay [1] was 62.4% (inactive). Further, the viability in assay [1] came out at 93.7%. The nuclear beta-catenin stimulation in assay [2] (at 10 µM) is -0.9% (inactive); in assay [2] (stimulation, at 2 µM), -0.8%. For the same molecule, in assay [3], the insulin secretion stimulation is 2.3% (inactive). Also, the viability decrease in assay [4] was 2.2% (inactive). Besides, the tube area decrease in assay [5] was -7.8% (inactive). The GLP1 secretion stimulation in assay [6] was -0.8% (inactive). The inhibition of viability in assay [7] was -1.1% (inactive). In addition, the viability decrease (inhibition) in assay [8] was 5.5% (inactive); in [9], -2.6% (inactive). The red/green cell ratio (normalised) in [10] was 0.85 (inactive). Moreover, the normalised cell number in assay [10] (setting [17]) was 1.07; in assay [10] (setting [18]), 0.91. Also, the activity remaining in [11] was 110% (inactive). The fold change in assay [12] (stronger effect = lower value) is 0.943 (inactive) and 0.981 (inactive); in assay [12] (setting [19]), 1.01 and 4.25. Moreover, the cell count in assay [12] (setting [20]) was 9050 and 10100; in assay [12] (setting [21]) it was 9590 and 10300. Further, the remaining NAD in [14] was 10 nM (inactive). Also, in [15], the luciferase signal was 40 AU (inactive). Further, the z-score in assay [16] was 0.52 (inactive).

Regarding `Nc1nc(N)nc(NC2CC2)n1`, the nuclear beta-catenin stimulation in assay [2] (at 10 µM) is 0.9% (inactive); in assay [2] (stimulation, at 2 µM), 2.8%. Also, the insulin secretion stimulation in assay [3] is -1.3% (inactive). Besides, in assay [4], the viability decrease was -16.8% (inactive). For the same molecule, the tube area decrease in [5] was 5.4% (inactive). In addition, the GLP1 secretion stimulation in [6] was 2.4% (inactive). In addition, the inhibition of viability in assay [7] was 2.07% (inactive). Further, the viability decrease (inhibition) was -5.7% (inactive) in [8] and -8.2% (inactive) in assay [9]. Moreover, the red/green cell ratio (normalised) in assay [10] was 0.97 (inactive). The normalised cell number came out at 1 in assay [10] (setting [17]) and 0.96 in assay [10] (setting [18]). Besides, the fold change was 0.94 (inactive) and 0.918 (inactive) in assay [12] (stronger effect = lower value); 0.828 and 0.774 in [12] (setting [19]). Also, the cell count is 8490 and 8320 in assay [12] (setting [20]); 9030 and 9070 in assay [12] (setting [21]). In addition, the z-score in assay [13] (setting [22]) was -0.201 (inactive); in assay [13] (setting [23]) it was -0.194. Also, in assay [14], the remaining NAD was 10 nM (inactive).

Consider `COP(=O)(OC)OC=C(Cl)Cl`, for which the red/green cell ratio (normalised) in assay [10] (counts scaled to control wells, 1 = unselective) is 1.1 (inactive).
